This is part of a sample that, as a whole, favours compounds with a hit. Of some 83,000 tested, about 20% had one in any assay.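 48-hour exposure, single concentration, 96-well plates; percent growth endpoint where 0 means no net growth. Active: below 10.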 Values without a mark were called inactive. Calls of active or inactive are those of the source.

This assay deals with MDA-MB-435 melanoma. Nature of the assay: NCI-60 one-dose screen, 48 h (100 = growth as untreated, 0 = no growth, -100 = all killed). The note with it: 10 µM.
With `CN1CCN(c2ccc(Nc3nc(N4CCN(S(=O)(=O)c5ccc(F)cc5)CC4)c4sccc4n3)cc2)CC1`, the growth is -100% (active).

For `CCCCCc1ccc(S(=O)(=O)Nc2cc(-c3csc(N(C)C(C)=O)n3)ccc2N2CCN(C)CC2)cc1`, the growth was 25.4%.

Turning to `CN1CCN(c2ccc(Nc3nc(NCCCNC(=O)C4CCCCC4)c4sccc4n3)cc2)CC1`, the growth is 34%. Turning to `N[C@@H](CSSC[C@H](N)C(=O)Nc1ccc(OCC2CCCC2)cc1)C(=O)Nc1ccc(OCC2CCCC2)cc1`, the growth is -100% (active). With `COc1ccc2nc(Cl)c(-c3cc(-c4ccccc4)nc(=O)[nH]3)cc2c1` the figure was 75.9%; with `O=C(Nc1ccc(OCc2ccccc2)cc1)Nc1ccc(Cl)c(C(F)(F)F)c1`, -1.55% (active); with `COc1ccc2[nH]c(O)c(N=NC(=O)COc3ccc(NC(=O)Nc4ccc(Cl)cc4)cc3)c2c1`, -52% (active).

Regarding `Cc1cc2c(c(O)c1Br)-c1ncoc1C(=O)[C@]1(C)CC[C@H](C(C)C)[C@H]21`, the growth was 5.72% (active). With `CCN1CCN(c2ccc(NC(=O)Nc3ccc4c(c3F)CCN4c3ccnc(C(=O)NC)c3)cc2C(F)(F)F)CC1` the figure was -92.7% (active); with `O=C1Nc2ccc(F)cc2/C1=C/c1cccc(OCc2ccccc2)c1`, 5.74% (active); with `Cc1ccc(NC(=O)c2ccc(-n3c(=O)[nH]c4ccccc4c3=O)cc2)cc1`, 102%. For `O=C(Nc1ccncc1)c1ccc(-n2c(=O)[nH]c3ccccc3c2=O)cc1` the value was 103%.

Take `Cc1ccc(-c2cc(-c3cc4ccccc4nc3Cl)[nH]c(=S)n2)cc1`: the growth was -1.81% (active). With `O=C(c1ccc(Cl)cc1)C1[C@H](c2ccc(Br)cc2)[C@@H](c2ccccc2)NC12C(=O)Nc1ccc(Cl)cc12` (some centres undefined) the figure was -84.9% (active); with `O=C(O)CCCCCCCCCCN1C(=O)/C(=C/c2cnc(-c3ccc(Cl)cc3)s2)SC1=S`, 49%. Regarding `CN1CCN(c2ccc(Nc3nc(N4CCN(S(=O)(=O)c5ccc(Cl)cc5)CC4)c4sccc4n3)cc2)CC1`, the growth is -100% (active). For the compound `CN1CCN(c2ccc(C(=O)/C=C/c3cc(Br)ccc3F)cc2)CC1`, the growth is 1.57% (active). As for `O=c1nc(-c2ccccc2)cc(-c2cc3ccccc3nc2Cl)[nH]1`, the growth was 53.5%.

As for `CC1=C2C(=C[C@@](C)(CO)[C@@H]2O)/C(=N\N)[C@](C)(O)C12CC2`, the growth was -63.8% (active). For `O=C(c1ccc(O)cc1)C1[C@H](c2ccc(Br)cc2)[C@@H](c2ccccc2)NC12C(=O)Nc1ccc(Br)cc12` (some centres undefined) the value was -25.1% (active).

As to `COc1ccc(C=CC(=O)c2ccc(-n3c(C)nc4c(cnn4-c4ccccc4)c3=O)cc2)cc1`, the growth was 11.2%. In the case of `O=C(c1ccc(O)cc1)C1[C@H](c2ccccc2Br)[C@@H](c2ccccc2)NC12C(=O)Nc1ccc(Cl)cc12` (some centres undefined), the growth is -16.4% (active). For the compound `O=C(c1ccccc1)n1ccc(-c2cc3cc(Br)ccc3oc2=O)n1`, the growth was 48.9%.

Turning to `C#Cc1ccc(S(=O)(=O)Nc2cccc(-c3csc(NC(C)=O)n3)c2)cc1`, the growth is 51.5%. For `O=C(N/N=C/c1ccc(-c2cccc([N+](=O)[O-])c2)o1)c1[nH]c2ccc(Br)cc2c1-c1ccccc1`, the growth is 16.6%. `O=C(Nc1nc2ccc([N+](=O)[O-])cc2s1)Nc1cc(Cl)ccc1I`: the growth is -52.1% (active).

Take `C=C(c1ccc(OC)c(N)c1)c1cc(C)nc2ccccc12`: the growth was -48.9% (active). Regarding `CNC(=O)c1cccc(N2CCc3c2ccc(NC(=O)Nc2ccc(N4CCN(C)CC4)c(C(F)(F)F)c2)c3F)c1`, the growth was -96.1% (active).

On to `COc1ccc([C@H]2C(C(=O)c3ccc(Cl)cc3)C3(N[C@@H]2c2ccccc2)C(=O)Nc2ccc(Br)cc23)cc1` (some centres undefined), for which the growth was -36.6% (active).

With `CN1CCN(Cc2ccc(C(=O)Nc3cccc(Nc4ccc5cc(O)ccc5n4)c3)cc2C(F)(F)F)CC1`, the growth is -85.5% (active). Turning to `Brc1ccc(/C=N/Nc2ncnc3sc4c(c23)CCN(Cc2ccccc2)C4)cc1`, the growth is 73.5%. For `COc1ccc(C(C)=C(c2ccc(OCCCN(C)C)cc2)c2ccc(OCCCN(C)C)cc2)cc1`, the growth is -99.9% (active). As to `C=C(C)[C@@H]1CC[C@]2(C(=O)OC)CC[C@]3(C)[C@H](CC[C@@H]4[C@@]5(C)CC[C@H](N)C(C)(C)[C@@H]5CC[C@]43C)[C@@H]12`, the growth was -97% (active).

On to `CS(=O)(=O)Nc1ccc(-c2ccc3c(c2)ncn3-c2ccc(NC(=O)Nc3ccc(Br)cc3)cc2)cc1`, for which the growth is -18% (active).

The values are drawn from PubChem BioAssay (NCI).
